# Compounds with a hit are over-represented: about 3.3% of the library has one in this group of screens.
# Mcl1 Noxa PPI: Mcl-1/Noxa binding inhibitors, primary screen, biochemical, TR-FRET, 1536-well; inhibition, % at 21.7 µM; TR-FRET Mcl-1/Noxa peptide binding, 2 h; 220,000 compounds, 1.5% hits; AID 1022, 2008;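 active means compounds that cut the protein-peptide binding signal by more than 50% relative to plate controls in a single-dose test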;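 further: His-tagged Mcl-1 with rhodamine Noxa BH3 peptide and terbium anti-His antibody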
# Mcl1-Bid inh: Mcl-1/Bid binding inhibitors, primary screen, biochemical, TR-FRET, 1536-well; TR-FRET Mcl-1/Bid-Dy647 peptide binding; inhibition, % at 21.7 µM; 220,000 compounds, 0.97% hits; AID 1021, 2008;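 active means compounds that cut the binding signal by more than half at the single screening dose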;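 further: His-tagged Mcl-1 with europium anti-His antibody binding Bid BH3 peptide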
# eIF4E 4G PPI: eIF4E–eIF4G protein interaction inhibitors, primary screen, biochemical, uHTS, TR-FRET, eIF4GI fragment; 220,000 compounds, 0.37% hits; TR-FRET eIF4E-eIF4GI(517-606) binding, 2 h; Eukaryotic translation initiation factor 4E (Mus musculus) + Eukaryotic translation …; inhibition, % at 21.7 µM
# Mcl-1 Bim block: inhibitors of Bim peptide binding to Mcl-1, primary screen, biochemical, bead-based flow cytometry, multiplex | Bim peptide-Mcl-1 binding | inhibition, % at 10 µM | 190,000 compounds, 0.1% hits | AID 1009, 2008; in the data active means inhibition above about 40%
# NCF1 inh: p47phox/p22phox peptide binding inhibitors, primary screen, biochemical, uHTS, NADPH oxidase regulatory subunit. Neutrophil cytosol factor 1 (Homo sapiens), P14598. fluorescence polarization, 2 h. inhibition, % at 24.7 µM. 220,000 compounds, 0.53% hits
# Target sequence (P14598 whole entry, looked up): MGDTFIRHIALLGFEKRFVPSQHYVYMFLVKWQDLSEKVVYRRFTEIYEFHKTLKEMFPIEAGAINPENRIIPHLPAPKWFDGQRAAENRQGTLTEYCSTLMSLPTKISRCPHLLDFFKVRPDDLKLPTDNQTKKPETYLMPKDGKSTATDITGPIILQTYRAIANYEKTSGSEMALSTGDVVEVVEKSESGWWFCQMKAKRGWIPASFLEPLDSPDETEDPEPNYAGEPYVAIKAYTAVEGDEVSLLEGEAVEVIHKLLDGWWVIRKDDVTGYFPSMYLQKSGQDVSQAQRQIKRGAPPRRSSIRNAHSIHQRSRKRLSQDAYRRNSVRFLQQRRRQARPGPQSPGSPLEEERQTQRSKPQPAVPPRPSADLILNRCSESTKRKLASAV
# 14-3-3 Bad PPI: inhibitors of 14-3-3 zeta/Bad binding, primary screen, biochemical, TR-FRET, bovine 14-3-3 zeta. TR-FRET 14-3-3zeta/Dy647-pBad peptide displacement, 1 h. inhibition, % at 21.7 µM. 220,000 compounds, 0.71% hits. 14-3-3 protein zeta/delta (Bos taurus), P63103;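 active means inhibition above about 70%, limit read from the data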
# A number is an active result; - = inactive; . = not tested or not shown; [ ] = dose if it differs, or a comment.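 How the source made its calls, unless noted: active means inhibition above about 30% (limit read from the data); inactive means the rest.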
SMILES,Mcl1 Noxa PPI,Mcl1-Bid inh,eIF4E 4G PPI,Mcl-1 Bim block,NCF1 inh,14-3-3 Bad PPI
O=C(COc1ccccc1)N1CCN(Cc2c[nH]c3ccccc23)CC1,-,67.6,-,-,-,81.1
CCC(C)N1C(=O)/C(=C/c2ccc3c(c2)CCN3CCCCl)C(=O)NC1=S (centres undefined),101.2,-,-,-,37.6,-
NC1=C([N+](=O)[O-])C(c2ccc3c(c2)OCO3)c2c(c3ccccc3oc2=O)O1 (centres undefined),-,-,-,.,-,-
O=[N+]([O-])c1cccc(C2N3CCCN23)c1 (centres undefined),-,-,-,-,-,-
CN1C(=O)C(=Cc2sc(=O)n(-c3ccccc3)c2N2CCCCC2)C(=O)N(C)C1=O,-,96.7,-,.,82.6,-
CCOC(=O)C1CCN(C=C2C(=O)N(C)C(=S)N(C)C2=O)CC1,-,-,-,-,-,-
CCC(=NCc1cccnc1)c1c(O)n(-c2ccccc2)c(=O)[nH]c1=O,-,-,32.1,.,-,-
CCCN1C2CCCC1CC(NC(C)=O)C2 (centres undefined),-,-,-,-,-,-
O=c1oc2ccccc2c(O)c1[C@H]1c2ccc(O)cc2Oc2c1c(=O)oc1ccccc21,60.7,-,-,.,-,-
Cc1ccc(-c2nn(Cc3ccccc3)cc2C(=O)O)cc1,-,-,95.6,.,-,-
COc1ccc(/C=C/C(=O)c2c(O)n(CCC3=CCCCC3)c(=O)[nH]c2=O)cc1OC,-,-,-,.,-,-
O=C1NC(=O)N(Cc2ccc(F)cc2)C(=O)/C1=C\C=C\c1ccco1,-,-,-,.,-,-
CC(=O)OC1N=C(c2ccccc2)c2cc(C)ccc2NC1=O (centres undefined),-,-,-,-,-,-
CN(C)c1ccc(C=C2C(=O)NC(=S)NC2=O)cc1[N+](=O)[O-],64.9,-,-,-,-,-
Cc1nc2ccccc2c(=O)n1-c1ccncc1,-,-,-,.,-,-
Nc1c(C(=O)NCCN2CCOCC2)c2nc3ccccc3nc2n1Cc1ccco1,76.4,-,-,-,-,-
CCC(=NC(C)c1ccccc1)c1c(O)[nH]c(=O)[nH]c1=O (centres undefined),-,90.3,-,.,-,-
O=C(N/N=C/c1c(O)n(CCc2ccccc2)c(=O)[nH]c1=O)c1ccccc1,-,-,-,.,-,-
O=C(O)c1ccc2c(c1)C1C(Cl)C(Sc3ccccc3[N+](=O)[O-])CC1C(c1cccc([N+](=O)[O-])c1)N2 (centres undefined),77.1,-,-,-,-,-
CC1=NN(c2ccccc2)C(=O)C1/C=C1/C(=O)NC(=O)N(c2cc(C)cc(C)c2)C1=O (centres undefined),-,-,-,-,-,74.6
Nc1c(C(=O)NCCc2ccccc2)c2nc3ccccc3nc2n1CCN1CCOCC1,-,76.9,-,-,-,76.1[fluorescence artefact?]
Cc1cccc(OCC(=O)N2CCN(Cc3ccncc3)CC2)c1,-,60.1,-,-,-,-
COCCCN=Cc1c(O)[nH]c(=S)[nH]c1=O,-,-,-,-,-,-
COc1cc(CN2CCN(C(=O)COc3ccccc3)CC2)cc(OC)c1OC,-,-,-,-,-,77.7
C=CCNC(=O)c1c(N)n(Cc2ccco2)c2nc3ccccc3nc12,57.3,-,-,-,-,-
SMILES,Mcl1 Noxa PPI,Mcl1-Bid inh,eIF4E 4G PPI,Mcl-1 Bim block,NCF1 inh,14-3-3 Bad PPI
CN(CCc1nnc(N)s1)[N+](=O)[O-],-,-,-,-,-,-
CCCCN1C(=O)/C(=C/C=C/c2ccco2)C(=O)NC1=S,96.2,76.0,-,-,-,-
Cc1cccc(OCC(=O)N2CCN(Cc3ccc4c(c3)OCO4)CC2)c1,-,-,-,-,-,-
COc1ccc2c(c1)NP(=S)(Oc1ccccc1)N2 (centres undefined),52.5,-,-,.,-,-
O=C(O)CCn1cc(C=C2C(=O)NC(=S)NC2=O)c(-c2cccc(Cl)c2)n1,96.9,-,-,-,-,-
CNC(=S)NC1CC2CCCC(C1)N2CC(C)C (centres undefined),-,-,-,-,39.8,-
COc1ccc(C(C)=O)cc1CC(C(=O)c1ccc(F)cc1)N(C)C (centres undefined),-,-,-,-,-,-
C=CCn1c(O)c(C(C)=NCC2CCCO2)c(=O)[nH]c1=O (centres undefined),-,77.5,-,.,-,-
CCC(=NCc1cccnc1)c1c(O)n(-c2ccc(C)cc2)c(=O)[nH]c1=O,-,-,-,.,-,-
Cn1c(O)c(/C=C/C=Nc2ccccc2)c(=O)n(C)c1=S,70.0,55.5,-,-,-,-
CN1C(=O)C(=Cc2cc([N+](=O)[O-])ccc2N2CCCCC2)C(=O)N(C)C1=O,-,-,-,-,-,-
C=CCn1c(O)c(/C=N/N2CCCCC2)c(=O)[nH]c1=O,-,-,-,.,-,-
CCC(=NCCC(c1ccccc1)c1ccccc1)c1c(O)[nH]c(=O)[nH]c1=O,-,-,-,-,-,-
Cc1nc2ccccc2c(=O)n1-c1ccc(F)cc1,-,-,-,-,32.3,-
CC(=NCC1CCCO1)c1c(O)n(C2CCCCC2)c(=O)[nH]c1=O (centres undefined),-,-,-,.,-,-
O=C1NC(=O)C(=Cc2ccc(SC3CCCCC3)o2)C(=O)N1,72.1,-,-,-,-,-
CC1=NN(c2ccccc2)C(=O)C1/C=C1\C(=O)NC(=O)N(c2cc(C)cc(C)c2)C1=O (centres undefined),-,-,-,-,-,-
c1ccc(CCN2CCC(N3CCN(c4ccccc4)CC3)CC2)cc1,-,-,-,-,-,-
O=C(O)CCn1cc(C=C2C(=O)NC(=O)NC2=O)c(-c2ccc(Br)cc2)n1,-,-,-,-,-,-
CCN(CC)P(=O)(NC(=O)C(Cl)(Cl)Cl)N(CC)CC.[Cl-].[Cl-].[Cl-].[Nd+3],-,-,-,-,33.1,-
CCN(CC)CCNCC(=O)Nc1ccc(Cl)cc1C(=O)c1ccccc1,-,-,-,-,-,85.9
O=C(O)c1cccc2c1NC(c1cccc([N+](=O)[O-])c1)C1CC(Sc3ccccc3[N+](=O)[O-])C(Cl)C21 (centres undefined),98.5,-,34.8,-,-,-
CCCCN(Cc1ccccc1)C1CCN(CCc2ccccc2)CC1,50.7,-,-,-,-,-
CCCC(=O)NC(Oc1ccc(C(C)=O)cc1)C(Cl)(Cl)Cl (centres undefined),-,-,-,-,-,-

# Bioassay records: PubChem, several laboratories
